Assay results: the supplement of paper PMC10849652
About 7,900 targets were measured; listed, in parts, are those with a hit and a random draw of the rest. About 0.6% of all pairs of compound and target were hits. Unmarked numbers belong to inactive results.

Tests used:
Assay in all cases: log2 fold change, soluble protein after heating vs DMSO (PISA); higher = thermal stabilisation; K562 cells, 10 uM, 30 min; active = over 0.2 and 3.5 SD of the protein, either way, in both replicates (recomputed)
[1] = compound: CC1=C(C=C(C=C1)NC(=O)C2=CC(=CC=C2)C(C)(C)C#N)NC3=CC4=C(C=C3)N=CN(C4=O)C
Outline: (§1)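 Quantification of soluble protein used TMTpro 16plex LC-MS/MS, with channel sums equalised. Samples were the supernatant after 21,000xg for 90 min of pooled aliquots from K562 cells (2×10^6 cells/mL) treated with 10 μM compound for 30 min, heated for 3 min over 48°C-58°C, and extracted in PBS with 0.5% NP-40 at 4°C. Values, from duplicates, describe thermal stability against control samples on a log2 fold-change scale.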

[2] = compound: CC1=C(C=C(C=C1)NC(=O)C2=CC(=CC=C2)N(C)C)NC(=O)C3=CC=C(C=C3)O
Outline: as §1

[3] = compound: CC1=CC=C(C=C1)SC2=C3C=C(SC3=CN=C2)C(=O)N
Outline: as §1

[4] = compound: CC1=NC(=CC=C1)C2=C(N=C(N2)C(C)(C)C)C3=CC4=NC=CN=C4C=C3
Outline: as §1

Nexturastat A = compound: CCCCN(Cc1ccc(C(=O)NO)cc1)C(=O)Nc1ccccc1 [Nexturastat A]
Outline: as §1

vemurafenib = compound: CCCS(=O)(=O)Nc1ccc(F)c(C(=O)c2c[nH]c3ncc(-c4ccc(Cl)cc4)cc23)c1F [vemurafenib]
Outline: as §1

[5] = compound: CCCS(=O)(=O)Nc1ccc(F)c(C(=O)c2c[nH]c3ncc(Cl)cc23)c1F
Outline: as §1

[6] = compound: CCCc1cc(C)[nH]c(=O)c1CNC(=O)c1cc(-c2ccnc(N3CCN(C)CC3)c2)cc2c1cnn2C(C)C
Outline: as §1

givinostat = compound: CCN(CC)Cc1ccc2cc(COC(=O)Nc3ccc(C(=O)NO)cc3)ccc2c1 [givinostat]
Outline: as §1

barasertib = compound: CCN(CCCOc1ccc2c(Nc3cc(CC(=O)Nc4cccc(F)c4)[nH]n3)ncnc2c1)CCOP(=O)(O)O [barasertib]
Outline: as §1

[7] = compound: CC[C@@H]1C(=O)N(C)c2cnc(Nc3ccc(C(=O)NC4CCN(C)CC4)cc3OC)nc2N1C1CCCC1
Outline: as §1

volasertib = compound: CC[C@@H]1C(=O)N(C)c2cnc(Nc3ccc(C(=O)N[C@H]4CC[C@H](N5CCN(CC6CC6)CC5)CC4)cc3OC)nc2N1C(C)C [volasertib]
Outline: as §1

[8] = compound: CC[C@H](C)N1C=C(C2=C(C=C(C=C21)C3=CN=C(C=C3)N4CCNCC4)C(=O)NCC5=C(C=C(NC5=O)C)C)C
Outline: as §1

epoxomicin = compound: CC[C@H](C)[C@@H](C(=O)N[C@@H]([C@@H](C)O)C(=O)N[C@@H](CC(C)C)C(=O)[C@]1(CO1)C)NC(=O)[C@H]([C@@H](C)CC)N(C)C(=O)C [epoxomicin]
Outline: as §1

[9] = compound: CCn1c(C(=O)N(C2CC2)C2CC2)cc2c3c(ncn3C)c(Nc3cc(C)n(C)n3)nc21
Outline: as §1

[10] = compound: CCn1cc(-c2ccnc3[nH]c(-c4cccc(CN(C)C)c4)cc23)c(-c2ccc(NC(=O)N(C)C)cc2)n1
Outline: as §1

[11] = compound: CN(C)CC(=O)Nc1ccc2[nH]c(=O)c3ccccc3c2c1
Outline: as §1

rosiglitazone = compound: CN(CCOC1=CC=C(C=C1)C[C@H]2C(=O)NC(=O)S2)C3=CC=CC=N3 (racemic) [rosiglitazone]
Outline: as §1

[12] = compound: CN1C2=C(C3=C1C(=O)N(N=C3)CC4=CC(=CC=C4)N)SC(=C2)S(=O)C
Outline: as §1

[13] = compound: CN1CCC(CNc2ccc3ncc(-c4cccc(OC(F)(F)F)c4)n3n2)CC1
Outline: as §1

Sequence of UniProt P49841 (P49841 whole entry, looked up): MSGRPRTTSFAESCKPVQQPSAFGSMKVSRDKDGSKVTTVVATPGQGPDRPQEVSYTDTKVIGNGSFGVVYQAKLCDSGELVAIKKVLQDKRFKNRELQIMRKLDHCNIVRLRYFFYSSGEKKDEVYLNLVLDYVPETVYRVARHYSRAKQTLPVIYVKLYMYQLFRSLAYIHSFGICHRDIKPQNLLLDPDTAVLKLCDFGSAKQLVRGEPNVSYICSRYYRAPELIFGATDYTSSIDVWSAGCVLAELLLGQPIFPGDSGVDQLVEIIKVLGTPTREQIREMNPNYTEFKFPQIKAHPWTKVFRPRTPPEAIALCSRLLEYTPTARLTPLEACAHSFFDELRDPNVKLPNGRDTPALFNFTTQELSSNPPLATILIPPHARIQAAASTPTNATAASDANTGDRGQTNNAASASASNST
Sequence of UniProt Q8TEQ6 (Q8TEQ6 whole entry, looked up): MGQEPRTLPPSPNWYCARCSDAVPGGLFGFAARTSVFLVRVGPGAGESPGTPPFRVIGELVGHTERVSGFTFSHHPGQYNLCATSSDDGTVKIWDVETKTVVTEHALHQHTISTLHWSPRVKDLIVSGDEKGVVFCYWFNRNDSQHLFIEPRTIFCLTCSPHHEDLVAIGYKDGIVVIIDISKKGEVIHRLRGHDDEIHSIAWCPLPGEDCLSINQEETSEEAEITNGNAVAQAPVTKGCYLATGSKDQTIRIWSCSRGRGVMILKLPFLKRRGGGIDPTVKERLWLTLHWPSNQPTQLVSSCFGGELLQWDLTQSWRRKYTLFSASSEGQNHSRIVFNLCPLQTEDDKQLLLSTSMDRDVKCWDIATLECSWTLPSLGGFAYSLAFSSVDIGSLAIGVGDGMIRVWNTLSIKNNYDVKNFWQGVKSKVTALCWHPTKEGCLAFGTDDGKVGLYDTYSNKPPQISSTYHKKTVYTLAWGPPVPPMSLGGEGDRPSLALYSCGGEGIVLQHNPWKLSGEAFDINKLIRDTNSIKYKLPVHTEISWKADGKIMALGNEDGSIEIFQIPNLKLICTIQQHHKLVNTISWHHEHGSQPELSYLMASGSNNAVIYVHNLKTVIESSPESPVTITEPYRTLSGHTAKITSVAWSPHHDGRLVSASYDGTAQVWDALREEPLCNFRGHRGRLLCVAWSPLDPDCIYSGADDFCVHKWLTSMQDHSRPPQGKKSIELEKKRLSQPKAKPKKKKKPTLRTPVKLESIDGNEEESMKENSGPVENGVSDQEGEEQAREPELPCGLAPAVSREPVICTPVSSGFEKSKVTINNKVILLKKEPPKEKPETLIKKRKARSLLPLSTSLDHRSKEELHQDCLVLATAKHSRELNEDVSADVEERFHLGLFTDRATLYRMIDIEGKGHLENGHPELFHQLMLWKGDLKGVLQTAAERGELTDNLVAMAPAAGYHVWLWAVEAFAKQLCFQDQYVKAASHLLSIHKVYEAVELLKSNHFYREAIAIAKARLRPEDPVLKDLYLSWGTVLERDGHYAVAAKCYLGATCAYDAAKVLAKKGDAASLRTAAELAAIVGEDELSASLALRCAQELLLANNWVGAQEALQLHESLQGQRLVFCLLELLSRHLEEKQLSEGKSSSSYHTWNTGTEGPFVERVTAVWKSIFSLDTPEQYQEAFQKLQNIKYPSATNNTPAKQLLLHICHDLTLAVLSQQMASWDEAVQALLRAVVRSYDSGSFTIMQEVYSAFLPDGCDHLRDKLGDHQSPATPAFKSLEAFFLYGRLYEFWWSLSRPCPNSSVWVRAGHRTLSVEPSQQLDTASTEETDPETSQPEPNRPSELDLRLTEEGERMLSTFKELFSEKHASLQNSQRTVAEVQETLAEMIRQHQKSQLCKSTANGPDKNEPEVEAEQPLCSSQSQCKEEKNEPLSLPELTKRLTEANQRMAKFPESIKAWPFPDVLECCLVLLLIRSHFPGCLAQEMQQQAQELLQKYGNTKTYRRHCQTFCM
Sequence of UniProt O00458 (O00458 whole entry, looked up): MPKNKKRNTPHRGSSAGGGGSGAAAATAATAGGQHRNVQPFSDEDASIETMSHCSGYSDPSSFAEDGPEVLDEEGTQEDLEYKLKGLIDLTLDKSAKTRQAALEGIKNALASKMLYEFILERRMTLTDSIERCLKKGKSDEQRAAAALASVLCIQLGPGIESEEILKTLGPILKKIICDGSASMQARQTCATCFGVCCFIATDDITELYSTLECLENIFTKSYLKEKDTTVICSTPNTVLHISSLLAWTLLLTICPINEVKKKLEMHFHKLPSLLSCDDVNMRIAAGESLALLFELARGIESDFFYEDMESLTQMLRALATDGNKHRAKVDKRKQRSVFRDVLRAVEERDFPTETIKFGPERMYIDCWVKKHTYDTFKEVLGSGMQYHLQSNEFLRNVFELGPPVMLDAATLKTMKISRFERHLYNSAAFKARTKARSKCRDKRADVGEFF
Sequence of UniProt P62879 (P62879 whole entry, looked up): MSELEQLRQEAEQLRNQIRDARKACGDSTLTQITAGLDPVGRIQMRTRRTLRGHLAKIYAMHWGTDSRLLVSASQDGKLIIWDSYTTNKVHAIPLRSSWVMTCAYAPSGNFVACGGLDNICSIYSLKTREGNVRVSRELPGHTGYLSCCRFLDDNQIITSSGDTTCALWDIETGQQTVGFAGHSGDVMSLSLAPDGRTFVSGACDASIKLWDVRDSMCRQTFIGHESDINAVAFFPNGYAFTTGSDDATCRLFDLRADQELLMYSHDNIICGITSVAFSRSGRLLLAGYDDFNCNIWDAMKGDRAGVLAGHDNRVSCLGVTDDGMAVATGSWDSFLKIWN
Sequence of UniProt Q5SSJ5 (Q5SSJ5 whole entry, looked up): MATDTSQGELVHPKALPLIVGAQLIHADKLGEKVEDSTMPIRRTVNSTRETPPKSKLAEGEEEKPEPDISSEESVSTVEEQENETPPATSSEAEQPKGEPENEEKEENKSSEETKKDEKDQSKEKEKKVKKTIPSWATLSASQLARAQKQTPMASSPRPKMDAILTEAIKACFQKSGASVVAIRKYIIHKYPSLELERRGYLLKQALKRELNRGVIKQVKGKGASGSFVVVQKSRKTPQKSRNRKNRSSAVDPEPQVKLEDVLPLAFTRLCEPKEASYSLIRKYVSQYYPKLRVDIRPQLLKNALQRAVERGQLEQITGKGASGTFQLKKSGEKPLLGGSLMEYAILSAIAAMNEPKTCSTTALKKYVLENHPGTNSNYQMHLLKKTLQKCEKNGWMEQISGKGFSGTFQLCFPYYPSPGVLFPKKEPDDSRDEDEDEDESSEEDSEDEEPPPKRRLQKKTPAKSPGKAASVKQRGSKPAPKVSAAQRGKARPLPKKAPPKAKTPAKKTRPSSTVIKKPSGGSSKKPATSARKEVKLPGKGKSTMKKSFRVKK
Sequence of UniProt P04035 (P04035 whole entry, looked up): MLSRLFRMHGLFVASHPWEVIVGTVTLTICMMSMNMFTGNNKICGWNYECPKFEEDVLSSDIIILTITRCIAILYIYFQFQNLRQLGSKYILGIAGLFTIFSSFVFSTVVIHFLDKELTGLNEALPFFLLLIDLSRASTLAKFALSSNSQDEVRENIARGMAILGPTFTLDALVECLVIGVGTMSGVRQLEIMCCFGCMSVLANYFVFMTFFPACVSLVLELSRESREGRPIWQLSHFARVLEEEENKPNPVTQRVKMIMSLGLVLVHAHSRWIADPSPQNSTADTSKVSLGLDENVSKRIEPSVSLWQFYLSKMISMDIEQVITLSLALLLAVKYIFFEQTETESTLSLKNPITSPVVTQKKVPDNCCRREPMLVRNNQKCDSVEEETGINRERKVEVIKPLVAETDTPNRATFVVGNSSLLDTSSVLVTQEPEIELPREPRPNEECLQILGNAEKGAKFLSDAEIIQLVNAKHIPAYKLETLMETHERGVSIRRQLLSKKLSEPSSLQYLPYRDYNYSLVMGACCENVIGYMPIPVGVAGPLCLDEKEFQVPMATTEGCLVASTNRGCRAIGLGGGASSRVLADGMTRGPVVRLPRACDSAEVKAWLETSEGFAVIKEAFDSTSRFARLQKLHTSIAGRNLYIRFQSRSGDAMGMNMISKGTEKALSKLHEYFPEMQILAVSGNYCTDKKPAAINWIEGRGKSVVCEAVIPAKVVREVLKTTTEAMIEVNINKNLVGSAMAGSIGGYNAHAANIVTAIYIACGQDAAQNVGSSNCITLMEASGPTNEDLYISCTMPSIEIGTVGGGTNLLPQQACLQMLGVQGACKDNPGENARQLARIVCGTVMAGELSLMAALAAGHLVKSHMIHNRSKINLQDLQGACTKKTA
Sequence of UniProt P52657 (P52657 whole entry, looked up): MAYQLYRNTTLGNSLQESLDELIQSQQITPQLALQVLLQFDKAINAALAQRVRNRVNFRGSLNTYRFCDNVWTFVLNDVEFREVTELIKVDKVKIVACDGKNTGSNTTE
Sequence of UniProt P49840 (P49840 whole entry, looked up): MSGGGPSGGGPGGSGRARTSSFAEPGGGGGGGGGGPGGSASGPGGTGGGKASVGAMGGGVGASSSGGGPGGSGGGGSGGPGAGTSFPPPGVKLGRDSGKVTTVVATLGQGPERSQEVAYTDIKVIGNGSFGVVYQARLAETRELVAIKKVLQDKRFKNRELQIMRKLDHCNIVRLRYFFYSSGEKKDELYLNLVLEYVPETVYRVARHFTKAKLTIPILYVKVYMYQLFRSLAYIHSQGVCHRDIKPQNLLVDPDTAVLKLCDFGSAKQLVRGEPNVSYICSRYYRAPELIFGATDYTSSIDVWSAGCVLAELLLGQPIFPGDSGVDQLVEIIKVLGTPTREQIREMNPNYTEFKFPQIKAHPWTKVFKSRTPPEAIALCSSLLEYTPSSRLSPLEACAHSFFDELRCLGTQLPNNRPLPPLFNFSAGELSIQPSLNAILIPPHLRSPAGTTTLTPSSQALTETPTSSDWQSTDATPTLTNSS

Target	log2 fold change [1]	log2 fold change [2]	log2 fold change [3]	log2 fold change [4]	log2 fold change (Nexturastat A)	log2 fold change (vemurafenib)	log2 fold change [5]	log2 fold change [6]	log2 fold change (givinostat)	log2 fold change (barasertib)	log2 fold change [7]	log2 fold change (volasertib)	log2 fold change [8]	log2 fold change (epoxomicin)	log2 fold change [9]	log2 fold change [10]	log2 fold change [11]	log2 fold change (rosiglitazone)	log2 fold change [12]	log2 fold change [13]
HP1BP3 (UniProt Q5SSJ5)	0.03	-0.026	-0.025	0.017	0.108	-0.014	0.018	-0.001	0.031	-0.129	0.122	0.054	-0.11	-0.016	-0.015	0.013	0.046	-0.037	0.126	0.038
GNB2 (UniProt P62879)	0.11	0.018	-0.053	-0.018	-0.023	0.044	0.036	0.012	-0.019	-0.042	0.122	0.103	0.003	0.046	-0.01	-0.023	-0.042	-0.01	-0.079	0.3 (active)
IFRD1 (UniProt O00458)	0.123	0.033	0.098	-0.04	-0.103	0.001	0.058	-0.111	-0.154	-0.079	0.107	-0.015	-0.14	0.053	0.019	-0.016	-0.143	0	-0.097	0.297
GTF2A2 (UniProt P52657)	0.009	-0.029	0.052	0.03	-0.091	-0.083	-0.017	-0.053	-0.044	0.007	0.053	0.097	-0.07	0.036	0.03	0.025	-0.03	0.003	-0.046	-0.031
GSK3A (UniProt P49840)	-0.025	0.009	0.197	0.021	-0.094	-0.023	-0.003	-0.039	-0.053	0.014	-0.067	0.002	0.002	0	0.025	-0.101	-0.008	0.017	-0.066	0.033
HIST2H3A (UniProt Q71DI3)	-0.1	-0.004	-0.119	-0.056	0.921 (active)	-0.203	0.592	0.037	0.321	-0.148	-0.206	0.111	-0.023	-0.003	-0.185	0.315	-0.124	0.011	0.56	0.09
GEMIN5 (UniProt Q8TEQ6)	0.035	-0.038	0.009	-0.013	-0.004	0.015	0.093	0.018	-0.1	0.019	-0.122	-0.438 (active)	0.034	-0.014	-0.007	0.042	0.015	0.046	0.019	-0.094
GSK3B isoform 2 (UniProt P49841)	0.015	-0.022	0.044	0.034	0.003	-0.008	-0.018	-0.066	-0.07	-0.017	0.013	-0.027	-0.002	0.058	-0.032	-0.1	-0.001	0.036	-0.004	0.004
HMGCR isoform 3 (UniProt P04035)	0.131	-0.046	0.061	-0.115	0.074	-0.002	-0.04	-0.043	0.034	0.027	-0.007	-0.019	-0.07	0.356 (active)	-0.04	0.015	-0.023	-0.006	-0.009	0.272
